Experiments:
[1] = test system: Botulinum neurotoxin type F light chain protease (Clostridium botulinum); assay: Botulinum neurotoxin type F light chain protease inhibition, multiplex microsphere flow cytometry, validation set (AID 588459); conditions: multiplex microsphere protease substrate cleavage assay, at 10 µM, hits give high values
[2] = target: Botulinum neurotoxin type A (Clostridium botulinum) (UniProt P0DPI0); assay: BoNT/A light chain protease inhibitors, biochemical, multiplex microsphere flow cytometry, validation set (AID 588460); conditions: at 10 µM, hits give high values
[3] = target: Lethal factor (Bacillus anthracis) (UniProt P15917); assay: Lethal factor protease inhibitors, Bacillus anthracis, multiplex microsphere cleavage assay, validation set (AID 588461); conditions: flow cytometry, at 10 µM, hits give high values

Measured: inhibition

COc1ccc2c(c1)c(CC(=O)O)c(C)n2C(=O)c1ccc(Cl)cc1
inactive: [1] 0.9% | [2] -1.5% | [3] -4.2%

COc1ccc2c(c1)C(=O)CC(c1ccccc1F)O2 (stereo not drawn)
inactive: [1] 1.4% | [2] -0.4% | [3] -0.9%

CC(C)(C)OC(=O)COc1cc(OCC(=O)OC(C)(C)C)c2c(=O)cc(-c3ccccc3)oc2c1
inactive: [1] 1.4% | [2] 0.8% | [3] -7.2%

O=C(CN1C(=O)C2CCc3[nH]c4ccccc4c3C2C1=O)N1CCCC1 (stereo not drawn)
inactive: [1] 0.5% | [2] 1.1% | [3] 4.3%

CCCCC[C@H](O)/C=C/[C@@H]1[C@@H](C/C=C\CCCC(=O)OC)[C@@H](O)C[C@H]1O
inactive: [1] -3.3% | [2] -1% | [3] -1.1%

COc1cc2c3c(c1)C1(C(=O)N3C(C)(C)C=C2C)C(C#N)=C(N)Oc2cc(C)oc(=O)c21 (stereo not drawn)
inactive: [1] 0.4% | [2] 2.4% | [3] -3.3%

COc1ccc(C2C3C(C)=NN=C3CC(C)(O)C2C(C)=O)cc1 (stereo not drawn)
inactive: [1] -2% | [2] -0.6% | [3] 4%

CC(C)=CC/C=C1\CCC(C(=O)O)C(C(=O)O)C1 (stereo not drawn)
inactive: [1] -1.1% | [2] -1.6% | [3] -3.4%

Cc1oc2cc(O)ccc2c(=O)c1Oc1ccccc1Br
inactive: [1] -1.1% | [2] -0.5% | [3] -0.7%

COc1ccc(C2=CC(=O)C=CC2=O)cc1
inactive: [1] -4.7% | [2] -1.3% | [3] -4.1%

OC(CCCN1CCC(O)(c2ccc(Cl)cc2)CC1)c1ccc(F)cc1 (stereo not drawn)
inactive: [1] -1.7% | [2] 1.7% | [3] -4.8%

CCOC(=O)c1ccc2[nH]c(C)c(CCC(C)=O)c(=O)c2c1
inactive: [1] -0.7% | [2] 0.3% | [3] 6%

O=c1c(C(c2ccccc2)c2c(O)sc3ccccc3c2=O)c(O)sc2ccccc12
inactive: [1] -0.8% | [2] 1.7% | [3] 2.4%

COC(=O)c1cc(-c2ccc(C)o2)nc2ccccc12
inactive: [1] 1.8% | [2] 2% | [3] 2.2%

CCOC(=O)C1NN=C(C(=O)c2ccccc2)C1c1ccc(Cl)cc1 (stereo not drawn)
inactive: [1] 3% | [2] 1.4% | [3] 3.2%

Fc1ccc(C(c2ccc(F)cc2)N2CCN(C/C=C/c3ccccc3)CC2)cc1
inactive: [1] -5.9% | [2] -1.8% | [3] -5.7%

COc1ccc(/C=N\NC(=O)CCc2c(C)n[nH]c2C)c(OC)c1OC
inactive: [1] -0.8% | [2] 0.3% | [3] 8.6%

CCCCCC(=O)O[C@]1(C(C)=O)CC[C@H]2[C@@H]3CCC4=CC(=O)CC[C@]4(C)[C@H]3CC[C@@]21C
inactive: [1] 1.9% | [2] 1.3% | [3] -1.6%

CCn1cc(C(=O)O)c(=O)c2cc(F)c(N3CCNCC3)cc21
inactive: [1] -0.1% | [2] -0.5% | [3] 2.3%

OC(COCc1ccccc1)CN1CCN(Cc2ccc3c(c2)OCO3)CC1 (stereo not drawn)
inactive: [1] 0.6% | [2] 0.3% | [3] 2.8%

O=C(Nc1cccc(Oc2c(F)c(F)c(F)c(F)c2F)c1)N1C[C@@H]2C[C@@H](C1)c1cccc(=O)n1C2
inactive: [1] 2.7% | [2] 1.4% | [3] 7.2%

O[C@H]1COC2C1OC[C@@H]2O (stereo partly drawn)
inactive: [1] -2.3% | [2] -0.4% | [3] 0%

CC(C)(C)NC[C@H](O)COc1nsnc1N1CCOCC1
inactive: [1] 0.1% | [2] 0% | [3] -3.8%

CC(C)Oc1ccc(C2CC(=O)N(c3ccc(C(=O)O)cc3)C2=O)cc1 (stereo not drawn)
inactive: [1] 2.1% | [2] -0.7% | [3] -6.7%

CC(=O)N1CCN(c2ccc(OC[C@H]3CO[C@](Cn4ccnc4)(c4ccc(Cl)cc4Cl)O3)cc2)CC1
inactive: [1] -2.2% | [2] -1.1% | [3] -3.1%

CCCOc1ccc(-c2cc(C(=O)NCC3CCCO3)c3ccccc3n2)cc1 (stereo not drawn)
inactive: [1] -0.2% | [2] -0.7% | [3] -5.1%

O=C1OC(c2ccccc2)=C/C1=C/c1cccs1
inactive: [1] 6.4% | [2] 1.5% | [3] 0.7%

COc1ccc2oc(=O)c(C(=O)N3CCN(c4ccccc4)CC3)cc2c1
inactive: [1] -1% | [2] 0.2% | [3] 1.6%

CCOC(=O)[C@H](CCc1ccccc1)N[C@@H](C)C(=O)N1CCC[C@H]1C(=O)O
inactive: [1] 3.5% | [2] 0.2% | [3] 3.9%

O=C(CC1SC(=O)NC1=O)Nc1ccc(Cl)cc1 (stereo not drawn)
inactive: [1] -1.9% | [2] 0.8% | [3] -0.5%

COc1cccc(-n2cc(CNCc3c(C(=O)N(C)C)nc4ccc(Cl)cn34)cn2)c1
inactive: [1] 1.3% | [2] -0.7% | [3] 7.5%

COc1ccc(NC(=O)CC(c2ccccc2)c2ccco2)cc1 (stereo not drawn)
inactive: [1] 2.3% | [2] 0.9% | [3] 9.1%

Cc1ccsc1C1NC(=O)c2ccccc2N1 (stereo not drawn)
inactive: [1] -6.7% | [2] -1.3% | [3] -5.3%

COc1ccc(CCNC(=O)c2ccc(Cl)cc2)cc1OC
inactive: [1] 0.6% | [2] -1.4% | [3] -4.6%

CSCCC(NC(=O)OC(C)(C)C)C(=O)Oc1ccc2c(=O)c(-c3ccc4c(c3)OCCO4)coc2c1 (stereo not drawn)
inactive: [1] -0.4% | [2] -0.4% | [3] -1.7%

CC(=O)O[C@]1(C(C)=O)CC[C@H]2[C@@H]3C=C(C)C4=CC(=O)CC[C@]4(C)[C@H]3CC[C@@]21C
inactive: [1] 2% | [2] 1.2% | [3] -4.2%

CC(=O)Nc1nnc(S(N)(=O)=O)s1
inactive: [1] 5.4% | [2] -0.3% | [3] -2.6%

CC(=O)N/C(=C/c1ccc2c(c1)OCO2)C(=O)NCCO
inactive: [1] 3.7% | [2] 0.6% | [3] 1%

Cc1csc(N)n1
inactive: [1] 0.3% | [2] 0.1% | [3] 3%

Nc1ccc(S(N)(=O)=O)cc1N
inactive: [1] 1.4% | [2] -2.7% | [3] -20%

O=C(/C=C/c1ccccc1)/C=C/c1ccccc1
inactive: [1] 0.8% | [2] 0.3% | [3] 1.5%

Cc1c(O)c(=O)ccn1C
inactive: [1] 3.3% | [2] -1% | [3] 0.9%

CC1=CC(C)(C)N2C(=O)C3(NCCc4c3[nH]c3ccccc43)c3cc(C)cc1c32 (stereo not drawn)
inactive: [1] -0.9% | [2] -2.5% | [3] 0.2%

C[C@H]1O[C@@H](O[C@H]2[C@@H](O)C[C@H](O[C@H]3[C@@H](O)C[C@H](O[C@H]4CC[C@@]5(C)[C@H](CC[C@@H]6[C@@H]5C[C@@H](O)[C@]5(C)[C@@H](C7=CC(=O)OC7)CC[C@]65O)C4)O[C@@H]3C)O[C@@H]2C)C[C@H](O)[C@@H]1O
inactive: [1] 2.7% | [2] -0.7% | [3] -2.8%

CC(C)c1ccc(/C=C/C(=O)O)cc1
inactive: [1] 1.6% | [2] -0.1% | [3] 11%

Cn1c(=O)[nH]c(=O)c2c1nc(NCc1ccco1)n2CCCc1ccccc1
inactive: [1] -0.8% | [2] -0.7% | [3] 0.5%

COc1ccc(-c2onc(C)c2-c2ccc(C(=O)OC(C)C)o2)c(O)c1
inactive: [1] 1.1% | [2] 0.9% | [3] 0.9%

Cn1nc(-c2ccc(Cl)cc2)nc2c(=O)n(C)c(=O)nc1-2
inactive: [1] -0.5% | [2] 2% | [3] 3.7%

NCCCC(N)(C(=O)O)C(F)F (stereo not drawn)
inactive: [1] -3% | [2] 0.5% | [3] -2.1%

Fc1ccccc1CNCCC(Cc1ccccc1)c1ccc2c(c1)OCO2 (stereo not drawn)
inactive: [1] -8.9% | [2] -0.6% | [3] 1.9%

Cc1cn([C@H]2C=C[C@@H](CO)O2)c(=O)[nH]c1=O
inactive: [1] -1.8% | [2] -2.2% | [3] -0.8%

CC[C@]1(O)CC2CN(CCc3c([nH]c4ccccc34)[C@@](C(=O)OC)(c3cc4c(cc3OC)N(C=O)[C@H]3[C@@](O)(C(=O)OC)[C@H](OC(C)=O)[C@]5(CC)C=CCN6CC[C@]43[C@@H]65)C2)C1 (stereo partly drawn)
inactive: [1] 1.5% | [2] 0% | [3] -12.5%

COc1ccc2oc(C)c(C(N)=O)c2c1
inactive: [1] -1.6% | [2] 0.5% | [3] -0.4%

Cc1ccc(NCCC(=O)c2ccccc2)cc1Cl
inactive: [1] 4.1% | [2] 0.4% | [3] -2.5%

CC1(C)Cc2nc3oc4c(NCc5ccccc5)ncnc4c3cc2CO1
inactive: [1] 0.7% | [2] 0.2% | [3] 2.2%

CCOc1ccc(C(=O)NCC2(c3ccccc3)CCOCC2)cc1
inactive: [1] -5.3% | [2] -0.2% | [3] -6.4%

CCC(C)NCCOCCOc1ccc(Cl)cc1Br (stereo not drawn)
inactive: [1] 0.5% | [2] 0.2% | [3] -2.1%

CCOC(=O)COc1ccc2c(=O)c(-c3ccccc3)coc2c1
inactive: [1] -1.6% | [2] 1.3% | [3] 1%

O=C(Nc1ccc(Cl)cn1)Nc1ccccc1Cl
inactive: [1] 2.9% | [2] 0.2% | [3] -4.9%

COc1ccc(N2C(=O)[C@@H]3Cc4ccccc4CN3C2=O)cc1
inactive: [1] 1.7% | [2] 0.4% | [3] -0.7%

COc1cc(C2Nc3ccccc3NC3=C2C(=O)CC(c2ccc(OC)c(OC)c2)C3)ccc1O (stereo not drawn)
inactive: [1] -5.5% | [2] -0.9% | [3] 0%

Source: PubChem BioAssay
